Screens deposited in PubChem BioAssay by Columbia University Molecular Screening Center.
A selection: hits, their analogues and other compounds. The true share with any hit is near 1.6%.
IL1B cytotox: HUVEC cytotoxicity counter-screen, IL-1B stimulated. cell count reduction, % at 2 µM. 0.41% of 94,000 active. HUVEC cell count loss, Hoechst imaging;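 active = cell count reduction more than 3 SD above the screen-wide mean, cut at about 70% in these data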
NFkB transloc pot: enhances IL-1B driven NFkB nuclear translocation; HUVEC IL-1B NFkB p65 nuclear translocation imaging; activation, % at 2 µM; 0.3% of 94,000 active; AID 819;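 active = activation above 40%, about the mean plus 3 SD, also judged a hit on visual image review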;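 note: percent activation is computed from the nuclear over cytoplasmic p65 intensity ratio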
VCAM1 TNFa inh: reduces TNF alpha induced VCAM1 expression in HUVEC. HUVEC TNFa-induced VCAM-1 immunofluorescence, high-content imaging. inhibition, % at 2 µM. 0.48% of 95,000 active;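 active = inhibition above the batch mean plus 3 SD, with images confirmed as a hit by eye, cut at about 37% in these data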
NFkB transloc inh: blocks IL-1B driven NFkB nuclear translocation in HUVEC cells | HUVEC IL-1B NFkB p65 nuclear translocation imaging | inhibition, % at 2 µM | 0.43% of 94,000 active | AID 796;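 active = inhibition above about 30% together with a positive call from visual inspection of the well image, limit read from the data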;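 note: nuclear over cytoplasmic p65 intensity ratio measured by imaging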
F-actin modifier: alters cytoskeleton assembly in HUVEC cells; HUVEC TNFa F-actin phalloidin imaging, high content; inhibition, % at 2 µM; 0.18% of 91,000 active; AID 836;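 active = inhibition above the batch mean plus 3 SD and confirmed as a hit by visual image inspection, cut at about 30% in these data, passing the limit was not always enough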
HUVEC tox TNFa: HUVEC cytotoxicity counter-screen, TNF alpha stimulated. HUVEC TNFalpha-stimulated, Hoechst cell count, imaging. cell count reduction, % at 2 µM. 0.17% of 93,000 active. AID 848;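 active = cell count reduction exceeding the screen mean by over 5 SD, scaled to untreated wells per plate, cut at about 78% in these data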;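 note: cells counted after 24 h of TNF alpha exposure following the 1 h pretreatment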
Large screens that a line does not name were inactive.

CC(=O)N1C(C(=O)O)CSC1c1cccc(C)c1 (stereo not drawn)	NFkB transloc inh 35.7
CCCCSc1nc(C)cc(SCC(=O)N/N=C/c2cccc(OC)c2O)n1	VCAM1 TNFa inh 44
CCc1nnc(NC(=O)CSc2nnc(-c3cccnc3)n2CCc2ccccc2)s1	NFkB transloc pot 42.7
Cc1cc(F)c(F)c(C(=O)N2CCOCC2)c1	none
O=C(CCn1c(=O)oc2ccccc21)N1CCN(c2ccccc2F)CC1	HUVEC tox TNFa 80
COc1ccc2c3c(cccc13)NN=C2C	NFkB transloc inh 30
O=C(CCc1nc(-c2ccccc2F)no1)Nc1ccc(Oc2ccccc2)cc1	none
CCCC(C(=O)NC1CCCC1)N(CCCN1CCOCC1)C(=O)c1snc(C(N)=O)c1N (stereo not drawn)	VCAM1 TNFa inh 78
COc1ccc(C(=O)c2ccc(OC)c3cccc(O)c23)cc1OC	none
CCCCCC(=O)N/N=C/c1ccc([N+](=O)[O-])o1	IL1B cytotox 93 (no result: VCAM1 TNFa inh, F-actin modifier, HUVEC tox TNFa)
O=S(=O)(c1cc(Cl)ccc1Cl)N1CC2CCCN2c2ccc(C(F)(F)F)cc21 (stereo not drawn)	none
N#CC1=C(N)Oc2c(ccc3ccccc23)C1c1cccs1 (stereo not drawn)	VCAM1 TNFa inh 79.6
Cn1nc(-c2ccc(C(=O)NCC3CCCO3)cc2)c2ccccc2c1=O (stereo not drawn)	IL1B cytotox 89.8
CCc1c(C(=O)N2CCOCC2)csc1C	IL1B cytotox 91, NFkB transloc inh 98
CC1(C)CC(=O)c2c(-c3cccs3)n[nH]c2C1	NFkB transloc pot inconclusive
CN(C)c1ccc(NC(=O)CSc2nc3ccccc3c(=O)n2C2CCCCC2)cc1	none
Cc1ccc(NC(=O)COc2ccc3oc4c(c3c2)CCCC4)nc1	IL1B cytotox 80
Cc1cc(C)c(S(=O)(=O)N(CC(=O)N2CCOCC2)C2CCCCC2)c(C)c1	IL1B cytotox 75
O=C(c1ccc(N2CCCC2=O)cc1)N1CCCCCC1	none
O=S(=O)(NCc1ccc2c(c1)OCO2)c1cccc(S(=O)(=O)N2CCOCC2)c1	none
COc1cc(NC(=O)C2CCCN(c3ncccn3)C2)cc(OC)c1 (stereo not drawn)	none
CC1=C(C(N)=O)C(c2ccccn2)n2nc(-c3ccccc3Cl)nc2N1 (stereo not drawn)	NFkB transloc inh 35.5
O=C(O)C1CC=CCC1C(=O)N1CCCC1 (stereo not drawn)	VCAM1 TNFa inh 82.2, HUVEC tox TNFa 96.2
N#CC1=C(N)OC2=C(C(=O)CCC2)C1c1ccccc1 (stereo not drawn)	none (no result: F-actin modifier)
CN(C)CC(C)(C)CNS(=O)(=O)c1cccc(Cl)c1Cl	none
CCOC(=O)c1c(C)[nH]c(C(=O)OCC(=O)Nc2cc(C)ccc2OC)c1C	none
CCOC(=O)C1=C(c2ccccc2)OC(N)=C(C#N)C1c1ccco1 (stereo not drawn)	VCAM1 TNFa inh 68.6
COc1ccc2[nH]c(=O)c(CN(C(=O)c3ccncc3)C(C)C)cc2c1	VCAM1 TNFa inh 95, F-actin modifier 48
C=CCn1c(SCC(=O)Nc2nnc(CC)s2)nnc1-c1cccnc1	none
Cc1ccccc1-c1nc(CN2CCC(C(=O)NCCCN3CCCC3)CC2)c(C)o1	none
CCCCCCC(=O)N(O)C1CC(=O)N(c2ccc(Br)cc2)C1=O (stereo not drawn)	NFkB transloc pot 48
CSC1=NCCN1C(=O)Cc1ccc(Cl)cc1	VCAM1 TNFa inh 44
CC(C)(C)Cc1nnc(NS(=O)(=O)c2ccc(F)cc2)s1	NFkB transloc pot 98
O=S(=O)(c1cccc(-n2cnnn2)c1)N1CCOCC1	VCAM1 TNFa inh inconclusive, F-actin modifier inconclusive, HUVEC tox TNFa 100.0
Cc1c(Cl)cccc1NC(=O)CCN1CCCCC1	none
CCCCC(=O)NC(=S)Nc1ccccc1C(=O)Nc1ccccc1	VCAM1 TNFa inh 93.4, HUVEC tox TNFa 89.9
COc1ccc(/C=N/OCC(=O)N2CC3(C)CC2CC(C)(C)C3)cc1 (stereo not drawn)	none
O=C(O)C1CC=CCC1C(=O)N1CCc2ccccc21 (stereo not drawn)	none
COc1ccc(CNC(=O)C2CCCN(S(=O)(=O)c3cc(C)ccc3OC)C2)cc1 (stereo not drawn)	NFkB transloc inh 64.2
Cn1c(=O)oc2cc(S(=O)(=O)N3CCC(C(=O)NCC4COc5ccccc5O4)CC3)ccc21 (stereo not drawn)	none
Cc1nn(C)c(C)c1S(=O)(=O)N1CCC(C(=O)NCC2COc3ccccc3O2)CC1 (stereo not drawn)	NFkB transloc pot 42
CC(C)c1ccc2c(c1)C(c1ccc(N3CCOCC3)cc1)=NNC(c1cccs1)=N2	none
CCCCNC(=O)CSc1nc2ccccc2c(=O)n1CCNC(C)=O	none
COc1ccc(-c2[nH]ncc2/C=C(/C#N)C(=O)NC2CCCCCC2)cc1	none
O=C(O)CSCCc1ccccn1	none
COC(=O)c1cc(-c2ccccc2)sc1NC(=O)CN1C(=O)c2ccccc2C1=O	none
Cc1ccc(S(=O)(=O)c2cc(C#N)c(=O)[nH]c2N)cc1	F-actin modifier 62.4
COc1ccc(S(=O)(=O)N2CCC(C(=O)N3CCc4ccccc4C3)CC2)cc1Cl	none
O=C(Nc1ccc(Oc2ccccc2)cc1)C1CCCN(c2ncccn2)C1 (stereo not drawn)	F-actin modifier 71
CC(C)NC(=S)N/N=C1\CCCCC1C1CCCCC1 (stereo not drawn)	none
Cc1ccc(C(=O)c2cc([N+](=O)[O-])ccc2N2CCOCC2)c(C)c1	IL1B cytotox 88, VCAM1 TNFa inh 79, NFkB transloc inh 96
N#C/C(=C/c1ccc(N2CCCCCC2)o1)c1ccc(F)cc1	NFkB transloc inh 44
O=S(=O)(Cc1ccccc1Cl)N1CCN(Cc2ccc3c(c2)OCO3)CC1	F-actin modifier 47
CN(CCc1ccccn1)C(=O)CN(C)S(=O)(=O)c1ccc2c(c1)c(=O)n(C)c(=O)n2C	NFkB transloc pot 41.3
Cc1cccc(/C=N/NC(=O)c2cc3c(s2)-c2ccccc2CC3)c1	NFkB transloc inh 51.7
O=C1c2ccccc2CN1CCNS(=O)(=O)c1ccc(Cl)cc1	IL1B cytotox 92, NFkB transloc inh 98
Cc1cccc(-c2noc(CCC(=O)Nc3ccccc3)n2)c1	none
O=C(O/N=C1/CCCc2occc21)c1ccccc1	IL1B cytotox 72.1
CCOC(=O)c1ccc(NC(=O)CCc2nc(-c3cccc(C)c3)no2)cc1	IL1B cytotox 87, NFkB transloc inh 99
CCOCCCNC(=O)CN(Cc1ccc(Cl)cc1)S(C)(=O)=O	none
Cc1cc(OCC(=O)N2CCc3ccccc3C2)c2c(-c3ccccc3)cc(=O)oc2c1	none
CCCOc1cccc(C(=O)Nc2cccc(NC(=O)c3ccco3)c2)c1	none
O=[N+]([O-])c1ccc2nccn2c1	none
Cc1ccccc1-c1nc(CN2CCC(C(=O)NCCCN3CC(C)CC(C)C3)CC2)c(C)o1 (stereo not drawn)	VCAM1 TNFa inh 42.8
COC(=O)c1cc(NC(=O)CC2SC(=Nc3ccccc3)N(CCc3c[nH]c4ccccc34)C2=O)cc(C(=O)OC)c1 (stereo not drawn)	none (no result: IL1B cytotox, NFkB transloc pot, NFkB transloc inh)
